# Measured values from PubChem BioAssay AID2490 (National Center for Advancing Translational Sciences (NCATS), 2010).
# Calls of active or inactive are those of the source. Calls follow the shape of the full dose curve.
# Biological target: Thyroid hormone receptor beta (Homo sapiens) (UniProt P10828)
# Assay: Secondary Confirmation Assay for Inhibitors of the Interaction of Thyroid Hormone Receptor and Steroid Receptor Coregulator 2, Texas Red Fluoroprobe
# Conditions: TRb LBD / Texas Red SRC2 peptide fluorescence polarization
# Text: NIH Molecular Libraries Probe Production Network [MLPCN] NIH Chemical Genomics Center [NCGC] MLPCN Grant: DK058080 Assay Provider: R. Kip Guy, St. Jude Children's Research Hospital NCGC Assay Overview: Thyroid receptor (TR) regulates many homeostatic processes including basal metabolism, cardiovascular function, body weight, and lipid trafficking. TR modulators are potential therapeutics for obesity and hyperlipidemias but current thyroid analogs have undesirable side effects, particularly cardiac stimulation. To identify inhibitors that specifically prevent the interaction of TR with the steroid receptor coregulator 2 (SRC2), a fluorescence polarization assay was screened (Arnold et al., 2006). This assay detects the interaction of the ligand-binding domain of human TRb with a Texas Red labeled SRC2 peptide, corresponding to a 20 amino acid region of the nuclear receptor interaction domain. Small molecule inhibitors that block the interaction of TR and SRC2 are detected by a decrease in fluorescence polarization.
# NCGC Assay Protocol Summary: Twenty uL/well 0.6 uM TRb and 20 nM Texas Red labeled SRC2-2 in protein buffer (20mM Tris hydrochloride, pH 7.4, 100mM NaCl, 10% glycerol, 1mM EDTA, 0.01% NP-40, 1mM DTT, 1uM T3 and 4% DMSO) was dispensed into black solid 384-well plates (Costar 3710) using a Biomek FX (Beckman Coulter) liquid handling system. Following transfer of 260 nL compound (ranging from 7 nM to 130 uM), the plates were incubated 3 hr at ambient temperature. The plates were read by an Envision (Perkin Elmer) to detect fluorescence polarization of SRC2 Texas Red (555 nm excitation and 632 nm emission). Arnold, L. A.; Estebanez-Perpina, E.; Togashi, M.; Shelat, A.; Ocasio, C. A.; McReynolds, A. C.; Nguyen, P.; Baxter, J. D.; Fletterick, R. J.; Webb, P.; Guy, R. K. A high-throughput screening method to identify small molecule inhibitors of thyroid hormone receptor coactivator binding. Sci STKE 2006, p 13.
# Sequence of Thyroid hormone receptor beta (Homo sapiens) (P10828 whole entry, looked up): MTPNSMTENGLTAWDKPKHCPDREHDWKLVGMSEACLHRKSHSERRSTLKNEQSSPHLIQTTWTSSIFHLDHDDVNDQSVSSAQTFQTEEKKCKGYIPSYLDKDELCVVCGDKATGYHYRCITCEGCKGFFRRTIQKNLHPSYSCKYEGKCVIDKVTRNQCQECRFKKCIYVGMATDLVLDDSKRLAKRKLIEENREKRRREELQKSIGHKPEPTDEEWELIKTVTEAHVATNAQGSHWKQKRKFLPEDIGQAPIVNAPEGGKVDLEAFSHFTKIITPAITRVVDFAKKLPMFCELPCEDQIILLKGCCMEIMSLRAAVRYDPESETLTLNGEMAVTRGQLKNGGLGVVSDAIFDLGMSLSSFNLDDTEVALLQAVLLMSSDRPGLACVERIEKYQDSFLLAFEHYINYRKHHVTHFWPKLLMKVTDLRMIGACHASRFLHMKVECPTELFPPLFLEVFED
SMILES,outcome,Potency
CS(=O)(=O)c1ccc(-c2nnc(-c3ccccc3)o2)cc1[N+](=O)[O-],inactive,
O=C(COC(=O)c1cc([N+](=O)[O-])ccc1F)NC1C2CC3CC(C2)CC1C3 (stereo not given),inactive,
CS(=O)(=O)c1ccc(C(=O)OCC(=O)Nc2cc(C(F)(F)F)ccc2Cl)cc1[N+](=O)[O-],inactive,
C#CCNC(=O)COC(=O)c1ccc(S(C)(=O)=O)c([N+](=O)[O-])c1,inactive,
CS(=O)(=O)c1ccc(C(=O)OCC(=O)N2CC(=O)Nc3ccccc32)cc1[N+](=O)[O-],,3.8 µM (active)
CC(=O)N1CCN(C(=O)COC(=O)c2ccc([S+](C)(=O)[O-])c([N+](=O)[O-])c2)CC1,inactive,
CS(=O)(=O)c1ccc(C(=O)OCC(=O)NC(=O)NC2CCCCC2)cc1[N+](=O)[O-],,19.1 µM (active)
Cc1ccc(-c2csc(-c3ccc(S(C)(=O)=O)c([N+](=O)[O-])c3)n2)cc1,,36.8 µM (active)
CN(C(=O)COC(=O)c1ccc(S(C)(=O)=O)c([N+](=O)[O-])c1)c1ccccc1,,1.6 µM (active)
CS(=O)(=O)c1ccc(C(=O)OCC(=O)N2CCNc3ccccc32)cc1[N+](=O)[O-],,1.1 µM (active)
CS(=O)(=O)c1ccc(C(=O)OCC(=O)NC2C3CC4CC(C3)CC2C4)cc1[N+](=O)[O-] (stereo not given),,1.6 µM (active)
CS(=O)(=O)c1ccc(C(=O)OCC(=O)N2CCC(c3ccccc3)CC2)cc1[N+](=O)[O-],,6.2 µM (active)
N#Cc1ncc(C(=O)OCC(=O)NC2C3CC4CC(C3)CC2C4)cn1 (stereo not given),inactive,
CS(=O)(=O)c1ccc(C(=O)OCC(=O)N2CCC(Cc3ccccc3)CC2)cc1[N+](=O)[O-],,8.2 µM (active)
Cn1cccc1C(=O)NC(=O)COC(=O)c1ccc(S(C)(=O)=O)c([N+](=O)[O-])c1,,38.4 µM (active)
CS(=O)(=O)c1ccc(-c2nnc(-c3ccccc3)s2)cc1[N+](=O)[O-],inactive,
CS(=O)(=O)c1ccc(C(=O)OCC(=O)Nc2ccc(OC(F)(F)F)cc2)cc1[N+](=O)[O-],inactive,
CS(=O)(=O)c1ccc(C(=O)OCC(=O)NCC2CCCO2)cc1[N+](=O)[O-] (stereo not given),inactive,
O=C(COC(=O)c1ccc2ncsc2c1)NC(=O)C1CCCCC1,inactive,
CC1CCCCN1C(=O)COC(=O)c1ccc(S(C)(=O)=O)c([N+](=O)[O-])c1 (stereo not given),,11.5 µM (active)
CS(=O)(=O)c1ccc(C(=O)OCC(=O)N2CCN(c3ccccc3)CC2)cc1[N+](=O)[O-],,24.7 µM (active)
CS(=O)(=O)c1ccc(C(=O)NCC(=O)NC2C3CC4CC(C3)CC2C4)cc1[N+](=O)[O-] (stereo not given),,11.3 µM (active)
CS(=O)(=O)c1ccc(C(=O)OCC(=O)N2CCN(Cc3ccccc3)CC2)cc1[N+](=O)[O-],,15.3 µM (active)
CN1CCN(C(=O)COC(=O)c2ccc(S(C)(=O)=O)c([N+](=O)[O-])c2)CC1,inactive,
O=C(COC(=O)c1cc([N+](=O)[O-])ccc1Cl)NC1C2CC3CC(C2)CC1C3 (stereo not given),inactive,
